The source made the active and inactive calls.
How the values were obtained:
[1] = E. coli DRC41 culture turbidity changes, primary screen, E. coli filamentation inducer project, strain DRC41, OD650, 48 h (AID 1152);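 note: E. coli MC1000 strain DRC41 lacking acrAB efflux pump and sulA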; settings: E. coli DRC41 (acrAB sulA), higher = more signal, called active from +8 up or from −8 down
[2] = small-molecule binders of probe aLefty1, primary screen, biochemical, small-molecule microarray, 635/667 nm fluorescence (AID 1153); settings: higher = more signal;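 note: score merges spot fluorescence with signal-to-noise ratio from the scanned slide images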
[3] = PSAC antagonists in infected red cells, primary screen, cell-based, P. falciparum Indochina, OD700, 1 h (AID 1154); settings: P. falciparum Indochina infected RBC osmotic lysis, higher = more signal, called active from +8 up or from −8 down
[4] = PSAC antagonists in infected red cells, primary screen, cell-based, P. falciparum Indochina, OD700, 2 h (AID 1155);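 note: lysis reports solute entry through the parasite surface anion channel PSAC; channel blockers reduce lysis of infected cells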; settings: P. falciparum Indochina infected erythrocytes, osmotic lysis OD700; higher = more signal, called active from +8 up or from −8 down
[5] = osmotic lysis modulators in infected erythrocytes, primary screen, PSAC antagonist project, cell-based, P. falciparum Indochina, OD700, 3 h (AID 1156); settings: higher = more signal, called active from +8 up or from −8 down
[6] = PSAC antagonists in infected red cells, primary screen, cell-based, P. falciparum Indochina, OD700, 18 h (AID 1157); settings: P. falciparum Indochina infected erythrocytes, osmotic lysis OD700, 18 h; higher = more signal, called active from +8 up or from −8 down
[7] = modulators of S6 phosphorylation in cells, primary screen, cell-based, A549, cytoblot, luminescence, serum-stimulated (AID 1158); settings: A549 phospho-S6 cytoblot, 5 h, higher = more signal;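 note: serum-stimulated A549 lung adenocarcinoma cells; signal is phosphorylated S6 detected by cytoblot immunostaining with HRP secondary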
[8] = molecular target: NADPH oxidase 2 (Homo sapiens) (UniProt P04839); assay: NOX2-dependent H2O2 signal modulators, primary screen, NOX inhibitor project, cell-based, HEK293-NOX2, PMA-stimulated, Amplex Red fluorescence (AID 1159); settings: 45 min, higher = more signal, called active from +8 up or from −8 down; note: test concentration not given here
[9] = molecular target: NADPH oxidase 4 (Homo sapiens) (UniProt Q9NPH5); assay: NOX4-dependent H2O2 signal modulators, primary screen, NOX inhibitor project, cell-based, HEK293-NOX4, tetracycline-induced, Amplex Red fluorescence (AID 1160); settings: 45 min, higher = more signal, called active from +8 up or from −8 down
[10] = molecular target: NADPH oxidase 5 (Homo sapiens) (UniProt Q96PH1); assay: NOX5-dependent H2O2 signal modulators, primary screen, NOX inhibitor project, cell-based, HEK293-NOX5, Amplex Red fluorescence (AID 1161); settings: HEK293-NOX5, ionomycin, 45 min, higher = more signal
[11] = A549 cell viability effects, profiling panel, calcein-AM fluorescence, 48 h, basal (AID 1162); settings: higher = more signal; note: test concentration not given here
[12] = adipocyte viability effects, profiling panel, cell-based, 3T3-L1 adipocytes, calcein-AM fluorescence, 48 h, basal (AID 1163); settings: 3T3-L1 adipocytes viability, higher = more signal; note: test concentration not given here
[13] = HepG2 cell viability effects, profiling panel, calcein-AM fluorescence, 48 h, basal (AID 1164); settings: higher = more signal; note: test concentration not given here
[14] = MM1S cell viability effects, profiling panel, calcein-AM fluorescence, 48 h, basal (AID 1165); settings: higher = more signal;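 note: viability of MM1S multiple myeloma cells under basal unstimulated conditions; test concentration not given here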
[15] = basal RPMI8226 viability, no added stimulus, profiling panel, cell-based, calcein-AM fluorescence, 48 h, PK04 Diversity Set (AID 1166); settings: RPMI8226 myeloma viability, higher = more signal;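 note: cells grown under basal conditions without added stimulus; test concentration not given here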
[16] = basal HepG2 mitochondrial membrane potential changes, profiling panel, cell-based, JC-1 fluorescence, 24 h, 100 nL compound (AID 1167); settings: higher = more signal; note: test concentration not given here
[17] = basal 3T3-L1 adipocyte mitochondrial potential changes, profiling panel, cell-based, JC-1 fluorescence, 3T3-L1 adipocytes, 24 h, 100 nL compound (AID 1168); settings: JC-1 mitochondrial fluorescence, higher = more signal, called active from +8 up or from −8 down; note: test concentration not given here
[18] = basal RPMI8226 mitochondrial membrane potential changes, profiling panel, cell-based, JC-1 fluorescence, 24 h, 100 nL compound (AID 1169); settings: RPMI8226 myeloma, JC-1 mitochondrial potential fluorescence, higher = more signal; note: test concentration not given here
[19] = basal MM1S mitochondrial membrane potential changes, profiling panel, cell-based, JC-1 fluorescence, 24 h, 100 nL compound (AID 1170); settings: higher = more signal; note: test concentration not given here
[20] = A549 lung cancer cell viability effects, profiling panel, resazurin fluorescence, 24 h, PK04 Diversity Set (AID 1171); settings: higher = more signal, called active from +8 up or from −8 down; note: test concentration not given here

Sequence of NADPH oxidase 2 (Homo sapiens) (P04839 whole entry, looked up): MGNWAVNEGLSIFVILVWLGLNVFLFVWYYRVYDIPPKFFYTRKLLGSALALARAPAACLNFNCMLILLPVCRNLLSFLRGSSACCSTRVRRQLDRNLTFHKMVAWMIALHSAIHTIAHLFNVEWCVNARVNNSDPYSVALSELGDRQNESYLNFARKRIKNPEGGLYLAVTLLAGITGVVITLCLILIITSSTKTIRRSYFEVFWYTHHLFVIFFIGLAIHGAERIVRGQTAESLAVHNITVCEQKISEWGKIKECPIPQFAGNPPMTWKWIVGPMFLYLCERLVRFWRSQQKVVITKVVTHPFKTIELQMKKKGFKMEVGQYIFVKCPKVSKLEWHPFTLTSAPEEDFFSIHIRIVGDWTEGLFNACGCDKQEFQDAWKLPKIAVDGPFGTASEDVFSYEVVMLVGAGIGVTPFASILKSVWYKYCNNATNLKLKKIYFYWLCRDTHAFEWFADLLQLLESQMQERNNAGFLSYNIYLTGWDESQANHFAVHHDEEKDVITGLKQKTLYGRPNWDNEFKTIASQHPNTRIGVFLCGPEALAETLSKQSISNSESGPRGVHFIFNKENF
Sequence of NADPH oxidase 4 (Homo sapiens) (Q9NPH5 whole entry, looked up): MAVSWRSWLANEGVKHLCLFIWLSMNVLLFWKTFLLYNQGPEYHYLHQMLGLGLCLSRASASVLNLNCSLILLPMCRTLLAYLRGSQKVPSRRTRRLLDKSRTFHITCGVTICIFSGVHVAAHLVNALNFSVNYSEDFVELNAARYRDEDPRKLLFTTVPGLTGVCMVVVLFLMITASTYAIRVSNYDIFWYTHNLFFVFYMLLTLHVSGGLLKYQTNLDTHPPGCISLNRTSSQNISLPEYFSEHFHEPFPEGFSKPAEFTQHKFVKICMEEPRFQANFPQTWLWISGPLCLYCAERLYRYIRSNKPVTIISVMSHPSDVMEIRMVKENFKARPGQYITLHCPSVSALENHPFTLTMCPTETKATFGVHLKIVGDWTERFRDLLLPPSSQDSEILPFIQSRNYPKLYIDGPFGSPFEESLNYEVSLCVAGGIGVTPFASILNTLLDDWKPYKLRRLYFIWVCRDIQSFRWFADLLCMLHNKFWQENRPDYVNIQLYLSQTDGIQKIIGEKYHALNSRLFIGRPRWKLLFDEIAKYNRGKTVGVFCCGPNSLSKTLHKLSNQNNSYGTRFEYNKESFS
Sequence of NADPH oxidase 5 (Homo sapiens) (Q96PH1 whole entry, looked up): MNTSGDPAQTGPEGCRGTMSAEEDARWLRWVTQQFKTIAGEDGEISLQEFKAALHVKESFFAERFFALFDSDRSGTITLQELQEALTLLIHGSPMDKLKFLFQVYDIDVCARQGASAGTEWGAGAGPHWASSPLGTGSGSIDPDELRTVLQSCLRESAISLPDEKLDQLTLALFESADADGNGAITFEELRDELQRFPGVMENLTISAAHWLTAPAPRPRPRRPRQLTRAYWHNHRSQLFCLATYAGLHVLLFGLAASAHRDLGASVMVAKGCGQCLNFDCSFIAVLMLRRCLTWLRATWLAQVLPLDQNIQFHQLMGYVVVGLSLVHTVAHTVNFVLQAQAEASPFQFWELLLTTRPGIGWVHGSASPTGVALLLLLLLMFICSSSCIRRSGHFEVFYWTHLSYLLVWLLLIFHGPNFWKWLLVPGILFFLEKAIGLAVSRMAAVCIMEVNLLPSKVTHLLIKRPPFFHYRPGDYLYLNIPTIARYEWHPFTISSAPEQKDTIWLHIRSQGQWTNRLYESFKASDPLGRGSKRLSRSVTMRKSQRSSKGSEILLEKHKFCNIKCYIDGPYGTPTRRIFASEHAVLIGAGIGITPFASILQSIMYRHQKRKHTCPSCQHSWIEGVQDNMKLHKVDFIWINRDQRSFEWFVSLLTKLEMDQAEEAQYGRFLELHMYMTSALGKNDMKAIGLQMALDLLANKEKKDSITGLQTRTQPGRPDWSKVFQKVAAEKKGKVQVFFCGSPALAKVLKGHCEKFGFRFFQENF

Compound | z-score [1] | composite z-score [2] | z-score [3] | z-score [4] | z-score [5] | z-score [6] | z-score [7] | z-score [8] | z-score [9] | z-score [10] | z-score [11] | z-score [12] | z-score [13] | z-score [14] | z-score [15] | z-score [16] | z-score [17] | z-score [18] | z-score [19] | z-score [20]
O=C1O[C@@H](c2ccccc2)[C@@H](c2ccccc2)N2[C@@H](c3ccc(O)cc3)[C@]3(C(=O)Nc4ccc(C#CCCO)cc43)[C@@H](C(=O)Nc3nc4ccccc4s3)[C@H]12 | 0.341 (inactive) | 0.139 | 1.35 (inactive) | 1.19 (inactive) | -0.743 (inactive) | 1.63 (inactive) | -0.435 | 1.1 (inactive) | 0.604 (inactive) | -0.073 | 1.06 | 0.225 | 0.609 | -2.66 | -2.65 | -3.79 | -1.3 (inactive) | -0.503 | -1.03 | 0.621 (inactive)
Cc1ccc(S[C@]2(C(=O)O)CC(=O)N(Cc3ccccc3Cl)[C@@H]2c2ccc(CO)cc2)cc1 | 0.33 (inactive) | -0.112 | 2.67 (inactive) | -0.185 (inactive) | 0.825 (inactive) | 0.55 (inactive) | 0.227 | 0.646 (inactive) | -1.5 (inactive) | 0.432 | 0.322 | 0.152 | -0.0394 | -0.217 | -1.44 | -0.0706 | -0.672 (inactive) | -0.509 | 1.37 | -0.462 (inactive)
C=C(C(=O)CC[C@H](OC(C)=O)c1cccc(OCCO)c1)C(C)C | 0.667 (inactive) | -0.283 | 2.12 (inactive) | -1.94 (inactive) | 1.7 (inactive) | -1.7 (inactive) | 0.617 | -1.48 (inactive) | -0.481 (inactive) | -1.61 | -0.271 | 0.8 | -0.979 | -0.624 | -0.814 | -1.1 | 0.113 (inactive) | -0.427 | 0.89 | -0.62 (inactive)
C=C(COC)/C(=C/C[C@@H](OC(=O)c1ccncc1)c1cccc(OCCO)c1)c1cnc2ccccc2c1 | -0.0626 (inactive) | 0.664 | 18.8 (active) | 6.49 (inactive) | -1.32 (inactive) | 1.29 (inactive) | 0.507 | -1.47 (inactive) | -0.256 (inactive) | -3.1 | 0.0954 | 0.542 | -1.03 | -2.17 | -0.307 | 0.862 | -1.76 (inactive) | 0.187 | 0.276 | -0.634 (inactive)
NC(=O)NCC#Cc1ccc2c(c1)[C@]1(C(=O)N2)[C@H](c2ccc(O)cc2)N2[C@H](c3ccccc3)[C@H](c3ccccc3)OC(=O)[C@H]2[C@@H]1C(=O)Nc1nc2ccccc2s1 | 0.589 (inactive) | 0.127 | 3.28 (inactive) | 2.86 (inactive) | 0.904 (inactive) | 2.09 (inactive) | 0.0298 | 0.0666 (inactive) | -1.01 (inactive) | 0.17 | 0.421 | 1.17 | 0.157 | -0.168 | 0.496 | -3.24 | 0.352 (inactive) | -1.16 | -2.12 | 0.754 (inactive)
CCOC(=O)C[C@H]1[C@H](OC(=O)c2ccc(-c3ccccc3)cc2)[C@@H](NC(=O)c2ccc3ccccc3n2)c2cc(OCCCO)ccc2N1C(=O)c1ccccc1 | -0.715 (inactive) | 0.0367 | 0.18 (inactive) | -0.168 (inactive) | -0.571 (inactive) | 0.261 (inactive) | 0.893 | -0.59 (inactive) | -1.72 (inactive) | -1.04 | -1.05 | 0.312 | -0.677 | 0.23 | -0.248 | 1.35 | -0.248 (inactive) | 0.224 | 0.0802 | 0.0216 (inactive)
C=C(C(=O)CC[C@H](OC(=O)c1cccnc1)c1ccc(CO)o1)C(C)C | -0.92 (inactive) | 0.333 | 1.73 (inactive) | -0.115 (inactive) | -0.158 (inactive) | -0.0363 (inactive) | -0.143 | 0.637 (inactive) | 0.123 (inactive) | -0.0889 | -0.242 | -0.449 | -0.676 | -0.66 | 0.202 | -2 | -1.78 (inactive) | 0.322 | -0.458 | -0.361 (inactive)
C=CCOC(=O)[C@H]1[C@@H]2C(=O)O[C@@H](c3ccccc3)[C@@H](c3ccccc3)N2[C@@H](c2ccc(OCCOC(=O)[C@H]3C[C@H]4C(=O)N[C@@H](Cc5ccccc5)C(=O)N4[C@H]3c3ccc(O)cc3)cc2)[C@]12C(=O)Nc1ccc(I)cc12 | -0.783 (inactive) | -0.0162 | 4.04 (inactive) | 2.09 (inactive) | 0.28 (inactive) | 1.06 (inactive) | -0.481 | 2.07 (inactive) | 1.18 (inactive) | 2.35 | -0.7 | 0.664 | 1.16 | 0.0161 | -0.321 | 0.408 | -0.118 (inactive) | -0.59 | -1.04 | -0.0968 (inactive)
COc1ccc([Si](C)(C)[C@H]2[C@H](CCO)O[C@@]3(C(=O)N(Cc4cccc(N5CCCCC5=O)c4)c4ccccc43)[C@@H]2C)cc1 | -0.205 (inactive) | 0.102 | 5.16 (inactive) | 1.94 (inactive) | 0.558 (inactive) | 1.38 (inactive) | 0.781 | -5.46 (inactive) | -1.46 (inactive) | 0.189 | -1.38 | -0.865 | -4.36 | -2.73 | -4.35 | -1.59 | 0.0395 (inactive) | -1.1 | -2.09 | -2.95 (inactive)

Reference: PubChem BioAssay
